# TTR transcr act = TTR transcription activation, primary screen. SH-SY5Y TTR promoter Gaussia luciferase, luminescence; 100% = recombinant luciferase protein wells. activation, % at 16.7 µM. hit rate 1.3% among 92,000;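 active = activation above the mean of all tested compounds plus 3 SD, cut at about 9.5% in these data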;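 note: cells exposed to compounds for one day before reading; 0% = median of all test compound wells on the plate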
# TTR inh HuH7 = decreases TTR transcription in HuH7 cells in activator counter-screen; shares compounds with TTR transcr act; HuH7 TTR promoter-Gaussia luciferase reporter, luminescence; inhibition, % at 16.7 µM; hit rate 4% among 1,100; AID 1117279;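 active = average inhibition above the solvent-only control wells' mean plus 3 SD, cut at about 15% in these data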;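 note: 0% = cells with DMSO only and 100% = cells with inhibitor control FD; inhibitors lower well luminescence so higher value means more inhibition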
# TTR up confirm = human TTR transcription activation, confirmation; activation, % at 16.7 µM; AID 1117280; SHSY5Y TTR promoter Gaussia luciferase, luminescence; 100% = purified Lucia enzyme wells, no cells; shares compounds with TTR transcr act; 1,100 tested, under 10 active;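 active = mean activation above a set limit taken from the earlier primary screen, cut at about 11% in these data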;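 note: 0% = DMSO-treated cells and 100% = recombinant Lucia luciferase without cells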
# An asterisk follows results filed as active. Only a selection was taken, and hits are over-represented in it overall.
SMILES,TTR transcr act,others
COc1cccc(C(=O)N2CCN(Cc3ccco3)CC2)c1OC,6,
CN(C)Cc1cc(C(C)(C)C)c(O)c(C(C)(C)C)c1,0,
CCC(c1nnnn1Cc1ccco1)N(Cc1ccccc1OC)Cc1cc2cc(C)ccc2[nH]c1=O (stereo unspecified),7,
CCCN=C1N(CC)C[C@@H]2[C@@H]3C(=O)N(Cc4ccccc4)C(=O)[C@@H]3[C@](C)(C(=O)OC)N12,0,
CCCCNC(=O)C1(C)CCN1C(=O)c1ccc(C(F)(F)F)nc1C (stereo unspecified),-1,
C=CCc1cccc(/C=C/c2cc(=O)c3ccccc3[nH]2)c1O,-4,
COc1ccc(Cc2nnc(-c3ccc(F)cc3)o2)cc1OC,-2,
Cn1c(=O)c2c(nc(SCC(=O)c3ccc(F)cc3)n2C)n(C)c1=O,0,
CC(C)(C)OC(=O)NCCc1nnc(SCc2ccccc2)o1,-2,
CCOC(=O)N/N=C/c1ccccc1OCc1ccc(Cl)cc1,-2,
C[C@H]1CN=C(N(C)C)N1CCC1CCCC1,-2,
N#Cc1c(-c2ccccc2)oc(=O)c2ccccc12,-2,
Cc1c(C(=O)OCC(=O)Nc2ccccc2OC(F)F)cccc1[N+](=O)[O-],1,
CCC(=O)N1CCCc2cc(S(=O)(=O)N3CCC(N4CCCCC4)CC3)ccc21,-3,
Cc1cccc(C(=O)NNC(=O)c2ccccc2-n2cccc2)c1,-1,
CCC/C(=N\NC(=O)c1ccccc1C)c1ccccc1,10*,TTR inh HuH7=4;TTR up confirm=-1
Nc1nc(Nc2cccc(F)c2)nc(N2CCOCC2)c1[N+](=O)[O-],12*,TTR inh HuH7=-9;TTR up confirm=-1
C/C(N)=C(/C#N)C(=O)COC(=O)COc1ccc(Cl)cc1,2,
O=C(c1ccccc1)c1ccc(OCCn2cnc3ccccc3c2=O)cc1,0,
O=C(O)c1ccc(/C=N/NC(=O)c2ccc(NS(=O)(=O)c3cccs3)cc2)cc1,4,
CCOc1ccc(N2C(=O)CSC2=S)cc1,-2,
COc1cc(C(=O)NCCCn2ccnc2)cc(OC)c1OC,-1,
O[C@H]1C[C@H](c2ccccc2)N(CC2CCCCC2)C[C@@H]1n1cc(-c2ccc(F)cc2)nn1,2,
N/C(CCN1CCOCC1)=N/O,10*,TTR inh HuH7=-16;TTR up confirm=0
Cc1noc(C)c1NC(=O)Nc1ccc2c(c1)C(=O)N([C@H](C)CO)C[C@H](C)[C@@H](CN(C)S(=O)(=O)c1ccc(F)cc1)O2,7,
SMILES,TTR transcr act,others
O=C(N/N=C/c1cccc(F)c1)c1csc2c1CCCC2,-8,
CC1CCCC(C)N1C(=O)Nc1cccc(Cl)c1 (stereo unspecified),5,
O=C(CSc1nnc(CNC(=O)c2ccccc2)o1)NCc1ccc2c(c1)OCO2,17*,TTR inh HuH7=-16;TTR up confirm=0
Cc1ccc(-n2c(N)c(C(N)=O)sc2=S)cc1,2,
O=C(CC1(O)C(=O)c2ccccc2C1=O)c1ccccc1,-1,
COc1ccc(CCC(=O)N2CCN(C3CCCCC3)CC2)cc1,14*,TTR inh HuH7=-14;TTR up confirm=0
C[C@H](CO)N1C[C@H](C)[C@@H](CN(C)C(=O)NC2CCCC2)Oc2cc(Br)ccc2S1(=O)=O,18*,TTR inh HuH7=-10;TTR up confirm=2
CCOC(=O)c1cc(/C(C)=N/OC(=O)c2ccc(Cl)cc2)on1,9.8*,TTR inh HuH7=-8;TTR up confirm=-1
Clc1ccccc1OCc1nc(-c2ccc(Br)o2)no1,1,
CC(O)CCC(=O)NNC1CC(=O)N(c2ccccc2)C1=O (stereo unspecified),3,
O=C(Cc1c(F)cccc1Cl)NNC(=O)c1ccco1,-1,
CC(=O)c1cc(-c2ccc(F)cc2)n(CCC(=O)NC(C)(C)C)c1C,-1,
O=C(CSC(=S)N1CCOCC1)Nc1ncc2c(n1)CCCC2=O,8,
O=C(CN(c1ccc(Cl)c(C(F)(F)F)c1)S(=O)(=O)c1ccccc1)N/N=C/c1cccc2c1OCCO2,10*,TTR inh HuH7=0;TTR up confirm=-1
COC(=O)C1=C(C)N=C2SCCC(=O)N2C1c1ccc(C(=O)OC)cc1 (stereo unspecified),16*,TTR inh HuH7=-7;TTR up confirm=2
O=C(Nc1cccc(F)c1)c1cc(S(=O)(=O)N2CCC(C(=O)O)CC2)ccc1F,-1,
COC(=O)c1sccc1NC(=O)c1cccc(F)c1,7,
Cc1cc(Br)c(NC(=O)CCNC(=O)OCc2ccccc2)cc1C,0,
CCN1CCC(NC(=O)Nc2ccc(F)cc2F)CC1,-2,
Cc1ccc(S(=O)(=O)N2[C@@H](c3ccc(F)cc3)C(C(=O)O)=CC[C@H]2c2cccc(Cl)c2)cc1,1,
O=C(Cn1nnc(-c2cccs2)n1)NCCc1ccccc1,0,
CCN(CC)CC(O)c1cccn1-c1ccc(CNC(=O)NC(C)C)cc1 (stereo unspecified),2,
CCOc1ccc(NC(=O)OCCN2CCN(CCc3ccccc3)C(C)C2)cc1 (stereo unspecified),0,
COc1ccccc1C1=NOC(Cn2c(=O)c3c(ncn3C)n(C)c2=O)C1 (stereo unspecified),16*,TTR inh HuH7=-15;TTR up confirm=1
COc1cc(OC)c(NC(=O)Cn2cccc2)cc1Cl,0,
SMILES,TTR transcr act,others
CCCn1c(=N)n(CC(=O)c2cccs2)c2ccccc21,4,
N#C/C(=C\c1cccc(Br)c1)C(=O)N1CCCCC1,0,
Cc1ccnc2c(N3C(=O)C4C5C=CC(C5)C4C3=O)cccc12 (stereo unspecified),9.8*,TTR inh HuH7=-8;TTR up confirm=0
O=C(NCCNS(=O)(=O)c1ccc(C(F)(F)F)cc1)N1CCOCC1,12*,TTR inh HuH7=-6;TTR up confirm=0
CSc1ccc(-c2csc(N3CCC(C(N)=O)CC3)n2)cc1,1,
O=C(CSc1nnc(NC(=O)c2ccco2)s1)Nc1ccc(F)cc1,2,
Cc1ccc(S(=O)(=O)N2CCN(C(=O)C3CCCCC3)CC2)cc1,4,
COc1ccccc1-c1nn2c(C(F)(F)F)nnc2s1,-1,
CC(=O)c1cccc(NC(=O)C2Cc3c(-c4ccccc4)ccnc3O2)c1 (stereo unspecified),-1,
O=C(Cn1cnc2ccccc2c1=O)c1c[nH]c2ccccc12,-1,
COc1ccc(CNC(=O)CN2C(=O)COc3ccc(S(=O)(=O)N4CCCC4)cc32)cc1,0,
C=CCOC(=O)C1C(=O)CC(C)(O)C(C(=O)OCC=C)C1c1ccc(N(C)C)cc1 (stereo unspecified),25*,TTR inh HuH7=-10;TTR up confirm=0
C=CCn1c(COc2cccc(C)c2C)nnc1SCC(=O)N1CCN(c2ccccc2)CC1,-3,
CC(/C=C1\SC(=S)N(C(C(=O)O)c2ccccc2)C1=O)=C\c1ccccc1 (stereo unspecified),0,
CCOC(=O)c1ccc(NC(=S)N2CCN(C)CC2)cc1,0,
O=C(CCn1c(=O)oc2ccccc21)Nc1ccc(N2CCOCC2)cc1,2,
C=CCNCCCCOc1ccc(OCc2ccccc2)cc1,1,
CCOC(=O)c1c(C)n(C)c2ccc(OCC(N)=O)cc12,-1,
CS(=O)(=O)N1N=C(c2ccco2)CC1c1ccc(Br)cc1 (stereo unspecified),18*,TTR inh HuH7=-19;TTR up confirm=0
Cc1cc(C)nc(NS(=O)(=O)c2ccc(NC(=O)C3CC3)cc2)n1,24*,TTR inh HuH7=-21;TTR up confirm=0
O=C(CSCc1ccc(Cl)cc1)NCc1ccccn1,12*,TTR inh HuH7=-15;TTR up confirm=1
NC(=O)c1cccc(Nc2nc(C(N)Cc3ccc(C(F)(F)F)cc3)cs2)n1 (stereo unspecified),2,
CCN1CCN(c2nc(Nc3ccccc3)nc(N)c2[N+](=O)[O-])CC1,-1,
CC1CCCCC1NS(=O)(=O)c1ccc(-n2cnnn2)cc1 (stereo unspecified),0,
